Screening results (PubChem)
In the library only some 2.3% were active in any assay of this set; here they are far more common.
CHT PAM: CHT positive allosteric modulators, primary screen, cell-based, membrane potential dye, choline EC20; 310,000 tested, 0.49% active; CHT-expressing cells; active compounds read high; LV-AA mutant CHT in HEK293 cells; B-score at 10 µM;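 active = initial fluorescence not abnormally high and integrated response B-score, plate-corrected, over 3 SD above library mean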
Target sequence (Q9GZV3 whole entry, looked up): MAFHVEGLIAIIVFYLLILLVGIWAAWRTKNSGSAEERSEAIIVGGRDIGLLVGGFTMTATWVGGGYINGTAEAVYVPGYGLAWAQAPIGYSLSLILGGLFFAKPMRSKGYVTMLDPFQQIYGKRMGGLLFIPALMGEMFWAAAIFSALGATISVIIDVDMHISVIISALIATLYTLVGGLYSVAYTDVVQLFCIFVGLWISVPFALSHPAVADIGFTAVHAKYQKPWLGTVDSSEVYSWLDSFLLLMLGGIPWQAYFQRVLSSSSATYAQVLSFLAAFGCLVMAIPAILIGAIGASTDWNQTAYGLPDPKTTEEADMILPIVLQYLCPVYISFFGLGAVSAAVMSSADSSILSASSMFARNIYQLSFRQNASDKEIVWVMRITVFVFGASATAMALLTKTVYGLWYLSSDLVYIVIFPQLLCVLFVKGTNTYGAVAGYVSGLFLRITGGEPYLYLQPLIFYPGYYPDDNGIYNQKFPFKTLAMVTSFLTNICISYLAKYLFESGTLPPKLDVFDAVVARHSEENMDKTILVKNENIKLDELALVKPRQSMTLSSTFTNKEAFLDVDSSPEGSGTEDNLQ
ANO1 block: TMEM16A chloride channel inhibitors, primary screen, cell-based, HTS | 310,000 tested, 1.2% active | HEK293 TMEM16A/YFP iodide influx fluorescence, ionomycin | AID 588511, 2011 | normalized B-score (activity score, 25-100; higher = stronger inhibition) at 10 µM | Anoctamin-1 (Mus musculus), Q8BHY3;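 active = ratio plate-corrected score three or more library SD toward inhibition, starting fluorescence score within five deviations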;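 note: score derived from kinetic fluorescence span divided by baseline fluorescence per well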
CHT block: inhibitors of human choline transporter CHT | CHT-expressing cells, membrane potential dye, choline response; active compounds read low | B-score at 10 µM | 310,000 tested, 0.86% active;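 active = B-score over 3 SD under the library average, and starting fluorescence ratio not unusually high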;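 note: choline stimulus applied at its EC90 after an EC20 pre-addition; B-score computed on integrated fluorescence ratio after choline addition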
TMEM16A act: TMEM16A chloride channel activators or potentiators, primary screen, cell-based, HTS; HEK293 TMEM16A/YFP-H148Q/I152L, iodide quench fluorescence; active compounds read low; B-score at 10 µM; 340,000 tested, 0.3% active;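 active = fluorescence-ratio B-score plate-corrected deviation score at least 3 library SD below zero, with starting fluorescence score within 5 deviations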;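 note: channel opened by trigger with iodide after compound preincubation; score built on the fluorescence ratio of max minus min over baseline; more negative score means more quench and so TMEM16A activation or potentiation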
Starred values were filed as active, the others as inactive.

For CC1=NOC(=O)/C1=C\c1ccc(-c2ccc(Cl)cc2Cl)o1 the results were TMEM16A act -6.6*.
Screening CC(C)c1nc2cc(C(=O)N3CCNC(=O)C3c3ccc(F)cc3)ccc2o1 (configuration not stated) returned CHT PAM inactive, ANO1 block inactive, CHT block inactive and TMEM16A act inactive.
For Fc1ccc(COc2cccc(CNCc3ccncc3)c2)cc1 the results were CHT PAM inactive, ANO1 block 25*, CHT block inactive and TMEM16A act inactive.
CCOC(=O)C(=CNc1nc(-c2ccc3ccccc3c2)cs1)C(=O)OCC was read as CHT PAM inactive, ANO1 block inactive, CHT block inactive and TMEM16A act inactive.
For CC(C(=O)Nc1ccc(S(=O)(=O)N2CCOCC2)cc1)N(c1ccccc1)S(C)(=O)=O (configuration not stated) the results were CHT PAM inactive, ANO1 block inactive, CHT block inactive and TMEM16A act -10*.
Screening COc1ccc(Cl)cc1NC(=O)c1cccc([N+](=O)[O-])c1O returned TMEM16A act inactive.
Screening COc1cc(/C=C2/C(=N)N3C(SC)=NSC3=NC2=O)ccc1OC(=O)c1ccco1 returned CHT PAM inactive, ANO1 block inactive, CHT block -6.5* and TMEM16A act inactive.
Oc1ccc(Br)cc1/C=N/n1c(-c2ccccc2)n[nH]c1=S was read as CHT PAM inactive, ANO1 block inactive, CHT block inactive and TMEM16A act inactive.
Screening COC(=O)c1cc(C(=O)c2ccc(C(C)(C)C)cc2)c[nH]1 returned CHT PAM inactive, ANO1 block 25*, CHT block inactive and TMEM16A act inactive.
Screening Nc1nonc1C(=O)N/N=C/c1cc2c(cc1[N+](=O)[O-])OCO2 returned CHT PAM inactive, ANO1 block inactive, CHT block inactive and TMEM16A act inactive.
CC(C)(C)c1ccc(Cn2c(=N)n(CC(O)c3ccco3)c3ccccc32)cc1 (configuration not stated) was read as CHT PAM inactive, ANO1 block inactive, CHT block -6.6* and TMEM16A act inactive.
O=C(O)/C=C/C(=O)Nc1ccc2nccnc2c1 was read as CHT PAM inactive, ANO1 block 25*, CHT block inactive and TMEM16A act inactive.
`O=c1c2c([nH]c3ccccc13)CCCCC2` gave CHT PAM inactive, ANO1 block inactive, CHT block inactive and TMEM16A act inactive.
O=C(CC(O)CCc1ccccc1)c1ccc(O)cc1 (configuration not stated) was read as TMEM16A act inactive.
For O=C(NCc1cccnc1)c1nc(-c2ccccc2)n(-c2ccccc2)n1 the results were CHT PAM inactive, ANO1 block inactive, CHT block inactive and TMEM16A act inactive.
For N#CC(C#N)=NNc1ccc([N+](=O)[O-])cc1 the results were CHT PAM inactive, ANO1 block 100*, CHT block inactive and TMEM16A act inactive.
Screening O=C(NCc1cc2ccccc2[nH]1)c1ccccc1F returned CHT PAM inactive, ANO1 block inactive, CHT block inactive and TMEM16A act inactive.
CC(NC(=O)C1CCCN1S(=O)(=O)c1cccc2nsnc12)c1ccccc1 (configuration not stated) was read as CHT PAM inactive, ANO1 block inactive, CHT block inactive and TMEM16A act inactive.
NS(=O)(=O)c1ccc(-c2ccc(/C=C3\SC(=S)N(C4CCS(=O)(=O)C4)C3=O)o2)cc1 (configuration not stated) was read as CHT PAM inactive, ANO1 block inactive, CHT block inactive and TMEM16A act -5*.
COc1ccc(C(=O)c2ccc(OC)c(N)c2)cc1N was read as CHT PAM 12*, ANO1 block inactive, CHT block inactive and TMEM16A act inactive.
Cc1c(C(=O)Nc2nc3ccccc3[nH]2)oc2ccc(Br)cc12 was read as CHT PAM inactive, ANO1 block inactive, CHT block inactive and TMEM16A act -4.6*.
Screening O=C(NC1CCN(Cc2ccccc2)CC1)c1ccc(S(=O)(=O)NCc2ccco2)cc1 returned CHT PAM inactive, ANO1 block inactive, CHT block inactive and TMEM16A act inactive.
`CC1NC(C)(C)Cc2c1ccc1ccccc21` (configuration not stated) gave CHT PAM inactive, ANO1 block inactive, CHT block inactive and TMEM16A act inactive.
O=C(COC(=O)c1ccc[nH]c1=O)NC1CCCCCCC1 was read as CHT PAM inactive, ANO1 block inactive, CHT block inactive and TMEM16A act -22*.
